# Measurements: the supplement of paper PMC8975748
# Structures can show the parent of a compound that is named as a salt. ± gives the standard deviation of the averaged measurements.
# Legend:
# [1] = test system: Saccharomyces cerevisiae BY4741 SeMeCo community; assay: mean cell size (pixel area) (pixels); higher = larger cells; conditions: 10 µM; 24 h; SM minimal medium
# Procedure, shortened: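 A Saccharomyces cerevisiae BY4741 community carrying four plasmids, each with a fluorescent marker and each complementing one auxotrophy, was exposed for 24 h to drug at a final 10 µM in SM medium in acoustically predosed 384-well plates. The overnight preculture (OD600 = 1.0) was diluted to OD600 = 0.3 before 70 µl was added per well. Cells were then fixed with paraformaldehyde, imaged by automated confocal microscopy and analysed in Harmony to derive mean cell pixel area per well, averaged over 3 replicates. Same SeMeCo high-content imaging drug screen: Selleck FDA-approved drugs at 10 µM, 24 h in SM medium, 384-well plates, 3 replicates.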
# [2] = test system: Saccharomyces cerevisiae BY4741 SeMeCo community; assay: z-score of prototroph abundance vs DMSO median; higher = larger share of this subpopulation than in DMSO controls; conditions: 10 µM; 24 h; SM minimal medium; subpopulation (auxotrophy): Prototroph
# Procedure, shortened: (§1)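 Four plasmids, each restoring a single auxotrophy and encoding a distinct fluorescent protein, were carried by a Saccharomyces cerevisiae BY4741 community. After overnight growth to OD600 1.0 and dilution to 0.3, 70 µl per well was grown for 24 h in minimal SM medium on 384-well plates acoustically predosed with library drugs at 10 µM final. Following paraformaldehyde fixation, automated confocal microscopy was used, with single-auxotroph fluorescent strains defining thresholds and autofluorescence correction. Subpopulation abundance was then scored as a z-score against the vehicle-well median.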
# [3] = test system: Saccharomyces cerevisiae BY4741 SeMeCo community; assay: z-score of subpopulation abundance vs DMSO median, subpopulation auxotrophic for L; higher = larger share of this subpopulation than in DMSO controls; conditions: 10 µM; 24 h; SM minimal medium; subpopulation (auxotrophy): L
# Procedure, shortened: as §1
# [4] = test system: Saccharomyces cerevisiae BY4741 SeMeCo community; assay: z-score of subpopulation abundance vs DMSO median, subpopulation auxotrophic for U; higher = larger share of this subpopulation than in DMSO controls; conditions: 10 µM; 24 h; SM minimal medium; subpopulation (auxotrophy): U
# Procedure, shortened: as §1
# [5] = test system: Saccharomyces cerevisiae BY4741 SeMeCo community; assay: z-score of subpopulation abundance vs DMSO median, subpopulation auxotrophic for H; higher = larger share of this subpopulation than in DMSO controls; conditions: 10 µM; 24 h; SM minimal medium; subpopulation (auxotrophy): H
# Procedure, shortened: as §1
# [6] = test system: Saccharomyces cerevisiae BY4741 SeMeCo community; assay: z-score of subpopulation abundance vs DMSO median, subpopulation auxotrophic for LM; higher = larger share of this subpopulation than in DMSO controls; conditions: 10 µM; 24 h; SM minimal medium; subpopulation (auxotrophy): LM
# Procedure, shortened: as §1
# [7] = test system: Saccharomyces cerevisiae BY4741 SeMeCo community; assay: z-score of subpopulation abundance vs DMSO median, subpopulation auxotrophic for HM; higher = larger share of this subpopulation than in DMSO controls; conditions: 10 µM; 24 h; SM minimal medium; subpopulation (auxotrophy): HM
# Procedure, shortened: as §1
# [8] = test system: Saccharomyces cerevisiae BY4741 SeMeCo community; assay: z-score of subpopulation abundance vs DMSO median, subpopulation auxotrophic for HL; higher = larger share of this subpopulation than in DMSO controls; conditions: 10 µM; 24 h; SM minimal medium; subpopulation (auxotrophy): HL
# Procedure, shortened: as §1
# [9] = test system: Saccharomyces cerevisiae BY4741 SeMeCo community; assay: z-score of subpopulation abundance vs DMSO median, subpopulation auxotrophic for HLM; higher = larger share of this subpopulation than in DMSO controls; conditions: 10 µM; 24 h; SM minimal medium; subpopulation (auxotrophy): HLM
# Procedure, shortened: as §1
# [10] = test system: Saccharomyces cerevisiae BY4741 SeMeCo community; assay: z-score of subpopulation abundance vs DMSO median, subpopulation auxotrophic for HUM; higher = larger share of this subpopulation than in DMSO controls; conditions: 10 µM; 24 h; SM minimal medium; subpopulation (auxotrophy): HUM
# Procedure, shortened: as §1
# [11] = test system: Saccharomyces cerevisiae BY4741 SeMeCo community; assay: z-score of subpopulation abundance vs DMSO median, subpopulation auxotrophic for LUM; higher = larger share of this subpopulation than in DMSO controls; conditions: 10 µM; 24 h; SM minimal medium; subpopulation (auxotrophy): LUM
# Procedure, shortened: as §1
# [12] = test system: Saccharomyces cerevisiae BY4741 SeMeCo community; assay: z-score of subpopulation abundance vs DMSO median, subpopulation auxotrophic for HLUM; higher = larger share of this subpopulation than in DMSO controls; conditions: 10 µM; 24 h; SM minimal medium; subpopulation (auxotrophy): HLUM
# Procedure, shortened: as §1
# [13] = test system: Saccharomyces cerevisiae BY4741 SeMeCo community; assay: z-score of subpopulation abundance vs DMSO median, subpopulation auxotrophic for LU; higher = larger share of this subpopulation than in DMSO controls; conditions: 10 µM; 24 h; SM minimal medium; subpopulation (auxotrophy): LU
# Procedure, shortened: as §1
# [14] = test system: Saccharomyces cerevisiae BY4741 SeMeCo community; assay: z-score of subpopulation abundance vs DMSO median, subpopulation auxotrophic for HU; higher = larger share of this subpopulation than in DMSO controls; conditions: 10 µM; 24 h; SM minimal medium; subpopulation (auxotrophy): HU
# Procedure, shortened: as §1
# [15] = test system: Saccharomyces cerevisiae BY4741 SeMeCo community; assay: z-score of subpopulation abundance vs DMSO median, subpopulation auxotrophic for UM; higher = larger share of this subpopulation than in DMSO controls; conditions: 10 µM; 24 h; SM minimal medium; subpopulation (auxotrophy): UM
# Procedure, shortened: as §1
compound,measurement,setting,value
C=C1c2cccc(O)c2C(=O)C2=C(O)[C@]3(O)C(=O)C(C(N)=O)=C(O)[C@@H](N(C)C)[C@@H]3[C@@H](O)[C@H]12 [Methacycline HCl],mean cell size,[1],12.2 ± 0.23
Cc1c(C)c2c(c(C)c1O)CC[C@@](C)(CCC[C@H](C)CCC[C@H](C)CCCC(C)C)O2 [Vitamin E],mean cell size,[1],12.2 ± 0.22
CN1CCCN=C1/C=C/c1cccc(O)c1 [Oxantel Pamoate],mean cell size,[1],12.6 ± 0.29
same,z-score of prototroph abundance,[2],1.15
same,z-score of subpopulation abundance,[3],-0.58
same,z-score of subpopulation abundance,[4],-1.1
same,z-score of subpopulation abundance,[5],0.29
same,z-score of subpopulation abundance,[6],-0.51
same,z-score of subpopulation abundance,[7],-0.6
same,z-score of subpopulation abundance,[8],-0.28
same,z-score of subpopulation abundance,[9],-0.2
same,z-score of subpopulation abundance,[10],-1.13
same,z-score of subpopulation abundance,[11],-1.13
same,z-score of subpopulation abundance,[12],-0.41
CO[C@H]1/C=C/O[C@@]2(C)Oc3c(C)c(O)c4c(c3C2=O)C2=NC3(CCN(CC(C)C)CC3)NC2=C(NC(=O)/C(C)=C\C=C\[C@H](C)[C@H](O)[C@@H](C)[C@@H](O)[C@@H](C)[C@H](OC(C)=O)[C@@H]1C)C4=O [Rifabutin],mean cell size,[1],12.6 ± 0.21
CN(C)[C@@H]1C(O)=C(C(N)=O)C(=O)[C@@]2(O)C(O)=C3C(=O)c4c(O)cccc4[C@@](C)(O)[C@H]3[C@H](O)[C@@H]12 [Oxytetracycline (Terramycin)],mean cell size,[1],12.87 ± 0.067
C[C@@H]1NC(=O)[C@@H](N)CNC(=O)[C@H](C2CCNC(=N)N2)NC(=O)/C(=C/NC(N)=O)NC(=O)[C@H](CNC(=O)CC(N)CCCN)NC1=O.N=C1NCC[C@H]([C@@H]2NC(=O)/C(=C/NC(N)=O)NC(=O)[C@H](CNC(=O)C[C@@H](N)CCCN)NC(=O)[C@H](CO)NC(=O)[C@@H](N)CNC2=O)N1 [Capreomycin Sulfate],mean cell size,[1],12.1 ± 0.22
CCC(C)n1ncn(-c2ccc(N3CCN(c4ccc(OCC5COC(Cn6cncn6)(c6ccc(Cl)cc6Cl)O5)cc4)CC3)cc2)c1=O (stereo not given) [Itraconazole],mean cell size,[1],11.93 ± 0.1
same,z-score of prototroph abundance,[2],-10.4
same,z-score of subpopulation abundance,[4],-0.83
same,z-score of subpopulation abundance,[5],18.3
same,z-score of subpopulation abundance,[13],-0.44
same,z-score of subpopulation abundance,[6],1.85
same,z-score of subpopulation abundance,[7],7.45
same,z-score of subpopulation abundance,[14],7.89
same,z-score of subpopulation abundance,[15],11.4
same,z-score of subpopulation abundance,[8],17.3
same,z-score of subpopulation abundance,[9],12.5
same,z-score of subpopulation abundance,[11],6.18
same,z-score of subpopulation abundance,[12],7.85
Cn1nnc(-c2ccc(-c3ccc(N4C[C@H](COP(=O)(O)O)OC4=O)cc3F)cn2)n1 [Tedizolid Phosphate],z-score of subpopulation abundance,[3],-1.36
same,z-score of subpopulation abundance,[4],0.63
same,z-score of subpopulation abundance,[5],-0.61
same,z-score of subpopulation abundance,[13],-0.94
same,z-score of subpopulation abundance,[6],-2.14
same,z-score of subpopulation abundance,[14],-0.46
same,z-score of subpopulation abundance,[15],-0.77
same,z-score of subpopulation abundance,[8],-0.86
same,z-score of subpopulation abundance,[9],-0.8
same,z-score of subpopulation abundance,[10],-0.98
same,z-score of subpopulation abundance,[11],-1.05
same,z-score of subpopulation abundance,[12],-0.73
COc1ccc2c(c1)C(=O)N(CCc1ccc(S(=O)(=O)NC(=O)NC3CCCCC3)cc1)C(=O)C2(C)C [Gliquidone],mean cell size,[1],12.5 ± 0.12
CN(C)[C@@H]1C(O)=C(C(N)=O)C(=O)[C@@]2(O)C(O)=C3C(=O)c4c(O)ccc(Cl)c4[C@@](C)(O)[C@H]3C[C@@H]12 [Chlortetracycline HCl],mean cell size,[1],12.4 ± 0.2
CN(C)c1cc(NC(=O)CNC(C)(C)C)c(O)c2c1C[C@H]1C[C@H]3[C@H](N(C)C)C(O)=C(C(N)=O)C(=O)[C@@]3(O)C(O)=C1C2=O [Tigecycline],mean cell size,[1],12.8 ± 0.2
CCCCCCCCCC(=O)N[C@H]1[C@H](Oc2c3cc4cc2Oc2ccc(cc2Cl)[C@@H](O[C@@H]2O[C@H](CO)[C@@H](O)[C@H](O)[C@H]2NC(C)=O)[C@@H]2NC(=O)[C@H](NC(=O)[C@@H]4NC(=O)[C@H]4NC(=O)[C@@H](Cc5ccc(c(Cl)c5)O3)NC(=O)[C@H](N)c3ccc(O)c(c3)Oc3cc(O)cc4c3)c3ccc(O)c(c3)-c3c(OC4O[C@H](CO)[C@@H](O)[C@H](O)[C@@H]4O)cc(O)cc3[C@@H](C(=O)O)NC2=O)O[C@H](CO)[C@@H](O)[C@@H]1O (stereo not given in full) [Teicoplanin],mean cell size,[1],11.8 ± 0.16
O=C1C(O)=C([C@H]2CC[C@H](c3ccc(Cl)cc3)CC2)C(=O)c2ccccc21 [Atovaquone],mean cell size,[1],12.39 ± 0.12
CN(C)[C@@H]1C(O)=C(C(N)=O)C(=O)[C@@]2(O)C(O)=C3C(=O)c4c(O)cccc4[C@@](C)(O)[C@H]3C[C@@H]12 [Tetracycline HCl],mean cell size,[1],12.3 ± 0.19
CCOc1ccc(NC(C)=O)cc1 [Phenacetin],z-score of prototroph abundance,[2],-0.61
same,z-score of subpopulation abundance,[3],-0.65
same,z-score of subpopulation abundance,[4],0.86
same,z-score of subpopulation abundance,[5],0.23
same,z-score of subpopulation abundance,[13],0.1
same,z-score of subpopulation abundance,[7],0.08
same,z-score of subpopulation abundance,[14],0.77
same,z-score of subpopulation abundance,[15],0.96
same,z-score of subpopulation abundance,[8],-0.01
same,z-score of subpopulation abundance,[9],0.8
same,z-score of subpopulation abundance,[10],1.17
same,z-score of subpopulation abundance,[11],-0.17
same,z-score of subpopulation abundance,[12],0.17
NS(=O)(=O)c1cc(C(=O)O)c(NCc2ccco2)cc1Cl [Furosemide],mean cell size,[1],12.5 ± 0.21
CCCCCCCCCC(=O)CC(O)S(=O)(=O)O (stereo not given) [Sodium Houttuyfonate],mean cell size,[1],12.02 ± 0.032
C[C@H]1c2cccc(O)c2C(=O)C2=C(O)[C@]3(O)C(=O)C(C(N)=O)=C(O)[C@@H](N(C)C)[C@@H]3[C@@H](O)[C@@H]21 [Doxycycline monohydrate],mean cell size,[1],12.2 ± 0.19
CC(=O)O[C@H]1C[C@@]2(C)[C@@H](C[C@@H](O)[C@H]3[C@@]4(C)CC[C@@H](O)[C@@H](C)[C@@H]4CC[C@@]32C)/C1=C(\CCC=C(C)C)C(=O)O [Fusidine],mean cell size,[1],12.41 ± 0.032
COc1ccc([C@H]2CNC(=O)C2)cc1OC1CCCC1 [S- (+)-Rolipram],mean cell size,[1],12.43 ± 0.11
C[C@@H](O)[C@H]1C(=O)N2C(C(=O)O)=C(SCCNC=N)C[C@H]12 [Imipenem],mean cell size,[1],12.26 ± 0.071
same,z-score of prototroph abundance,[2],-0.79
same,z-score of subpopulation abundance,[3],-1.04
same,z-score of subpopulation abundance,[4],0.59
same,z-score of subpopulation abundance,[5],0.19
same,z-score of subpopulation abundance,[13],-0.16
same,z-score of subpopulation abundance,[6],0.19
same,z-score of subpopulation abundance,[7],0.44
same,z-score of subpopulation abundance,[14],-0.46
same,z-score of subpopulation abundance,[15],1.18
same,z-score of subpopulation abundance,[9],0.25
same,z-score of subpopulation abundance,[10],0.59
same,z-score of subpopulation abundance,[11],0.35
C=CC1=C(C(=O)O)N2C(=O)[C@@H](NC(=O)/C(=N\O)c3csc(N)n3)[C@H]2SC1 [Cefdinir],mean cell size,[1],12.48 ± 0.068
